An excerpt weighted towards active compounds, which were near 1.2% of everything screened.
PI4K2A block = blocks human PI4K2A kinase activity | Q9BTU6 | purified PI4K2A, ADP-Glo luminescence, 1 h; stronger effect = lower value | activity change, negative = inhibition, % at 76.9 µM | 0.13% of 420,000 active | AID 1346378; in the data active = activity change below about -50%; inconclusive = mostly about -30% to -49%
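In this quantitative HTS, ADP production by PI4K2A was quantified luminescently after 1 h at ambient temperature; 100 microM adenosine served as plate-quality control.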
PKM2 act = increases activity of human pyruvate kinase M2; P14618; purified PKM2, Kinase-Glo ATP luminescence, activation; response scale: 0% is enzyme alone, no compound; Potency, µM (top dose mostly 57.5 µM), most hits filed as activators; 0.34% of 260,000 active; AID 1631; note: nearly all actives have a fitted effect of over 55% in size
Target sequence (P14618 whole entry, looked up): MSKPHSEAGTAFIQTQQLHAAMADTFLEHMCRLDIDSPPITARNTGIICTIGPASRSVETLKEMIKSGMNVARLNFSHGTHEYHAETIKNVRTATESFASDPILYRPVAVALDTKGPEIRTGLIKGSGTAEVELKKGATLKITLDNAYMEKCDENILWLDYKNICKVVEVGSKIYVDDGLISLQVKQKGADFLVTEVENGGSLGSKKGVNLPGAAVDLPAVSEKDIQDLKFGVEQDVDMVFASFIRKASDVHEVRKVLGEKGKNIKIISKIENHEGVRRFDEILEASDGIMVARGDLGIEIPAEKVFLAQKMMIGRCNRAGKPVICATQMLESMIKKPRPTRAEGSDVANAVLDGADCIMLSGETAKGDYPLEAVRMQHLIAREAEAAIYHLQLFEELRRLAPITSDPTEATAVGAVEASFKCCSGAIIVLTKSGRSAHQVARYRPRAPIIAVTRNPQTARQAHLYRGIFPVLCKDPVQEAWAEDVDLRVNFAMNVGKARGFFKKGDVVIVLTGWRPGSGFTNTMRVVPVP
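hPK-M2, >95% pure; 0.1 mM ADP / 0.5 mM PEP final; imidazole pH7.2 buffer w/ 7 mM MgCl2, 50 mM KCl; 1 h RT; Kinase-Glo lum. Intermediate enzyme activity for dual inhibitor/activator qHTS.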
TrxR1 substrate = is turned over as a substrate by rat TrxR1; purified TrxR1 substrate turnover, NADPH consumption readout; Potency, µM (titrated, usually from 114 µM); 0.01% of 390,000 active; AID 588456; note: nearly all actives have a fitted effect of over 50% in size
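Rat TrxR1, dispensed at 90 nM, was prereduced with 400 uM NADPH (final) for 5 min at ~22 deg C, then incubated with compound 15 min before 400 uM selenite. A first-read NADPH fluorescence drop versus no-compound background flagged substrates.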
GALK inh = galactokinase (human) inhibition; Purified GALK, Kinase-Glo residual ATP luminescence; Potency, µM (top dose mostly 57.5 µM), most hits filed as inhibitors; 0.007% of 270,000 active
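Galactose (100 uM) and ATP (35 uM) were turned over by 5 nM GALK for 1 h at RT. Kinase-Glo Plus then converted the remaining ATP into a luminescent signal.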
TrxR1 inh = rat TrxR1 inhibition. O89049. recombinant rTrxR1, NADPH fluorescence consumption, selenite substrate. Potency, µM (doses to about 114 µM), usual class: inhibitors. 1% of 390,000 active. AID 588453; note: nearly all actives have a fitted effect of over 65% in size
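Rat TrxR1 (90 nM in the dispensed reagent) was pre-reduced with 400 uM NADPH for 5 min at room temperature, then incubated with compound for 15 min. After 400 uM selenite was added, NADPH fluorescence (Ex 340/Em 450 nm) was followed for 8 min.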
Large screens that a line does not name were inactive. Unless noted, calls come from the whole dose curve; as a rule, active = well fitted curve in the direction sought with a large enough effect; inconclusive = small, poorly fitted or top-dose-only effect, or another doubt; inactive = no such curve, though single readings can be large; an effect the other way counts as inactive or inconclusive.

CNc1ccccc1	none (no result: PKM2 act, GALK inh)
O=C(NCc1ccco1)c1cccc2c1C(=O)c1ccc(N3CCC(Cc4ccccc4)CC3)cc1S2(=O)=O	none (no result: PKM2 act, GALK inh)
O=C(CCc1ccccc1)NN1C(=O)C2C3C=CC(O3)C2C1=O (stereo unspecified)	PKM2 act inconclusive, TrxR1 inh 45µM
COc1cccc(OCc2cc(C3Nc4ccccc4C(=O)N3Cc3ccco3)ccc2OC)c1 (stereo unspecified)	PKM2 act 7.94µM, TrxR1 inh inconclusive
O=C1C=CC(=O)N1CCCCCCN1C(=O)C=CC1=O	TrxR1 inh 0.708µM
CCCC(=O)N(C1CC(C)C(C#N)(C#N)C1(C#N)C#N)N(C)C (stereo unspecified)	PKM2 act inconclusive, TrxR1 inh 2.5µM
O=C(O)CC1CCC(=C(Cl)Cl)C1 (stereo unspecified)	TrxR1 inh 1µM
COC(=O)[C@]12C[C@H](CC(=O)N3CCCC3)C(=O)N(Cc3cccc4ccccc34)C1=C[C@H](COCc1ccccc1)O[C@@H]2C	none (no result: PKM2 act, TrxR1 substrate, GALK inh, TrxR1 inh)
NC(=O)N/N=C/c1ccc([N+](=O)[O-])o1	TrxR1 inh 7.1µM (no result: PKM2 act, GALK inh)
CCCC1Nc2ccc(C(=O)O)cc2C2C=CCC12 (stereo unspecified)	TrxR1 inh 50µM
COc1ccc(/C=C2/C(=O)N(c3ccccc3)N=C2C)cc1OC	none
Cc1ccc(OCC(=O)Nc2cc(-c3cccc(C)c3)nn2-c2ccccc2)cc1	none (no result: PKM2 act, GALK inh)
COc1ccccc1CNC(=O)CCCc1nnc2n(CC(C)C)c(=O)c3sccc3n12	none (no result: PKM2 act, GALK inh)
Clc1ccccc1-c1nn2c(Cn3cnc4ccccc43)nnc2s1	PKM2 act 4µM
CC(=O)N(c1cccc(C)c1)C1SC(=O)N(c2ccccc2)C1=O (stereo unspecified)	PKM2 act 0.4µM
Cc1cc(N2CCN(C)CC2)nc2ccc(NC(=O)Nc3ccccc3Br)cc12	none (no result: PKM2 act, GALK inh)
CSCC[C@H](NC(=O)[C@H](Cc1c[nH]c2ccccc12)NC(=O)CCNC(=O)OC(C)(C)C)C(=O)N[C@@H](CC(=O)O)C(=O)N[C@@H](Cc1ccccc1)C(N)=O	none (no result: PKM2 act, TrxR1 substrate, GALK inh, TrxR1 inh)
CC(C)[C@H](N)C(=O)N[C@@H](Cc1ccccc1)C(=O)N1CCC2CCN(S(=O)(=O)c3ccccc3)CC21 (stereo partly specified)	none (no result: PKM2 act, TrxR1 substrate, GALK inh, TrxR1 inh)
Cc1nnc(SCC2=C(C(=O)O)N3C(=O)C(NC(=O)Cn4nc(C(F)F)c(Cl)c4C)C3SC2)s1 (stereo unspecified)	PI4K2A block inconclusive
COc1ccc(-c2nc3scc(CCNC(=O)c4cc(OC)cc(OC)c4)n3n2)cc1	none (no result: PKM2 act, GALK inh)
CCOc1cc(/C=C2/C(=O)N(c3ccccc3)N=C2C)ccc1OC(=O)c1cccs1	PI4K2A block -52
CN(C1CCCCC1)S(=O)(=O)c1ccc2c(c1)c(=O)c(C(=O)NCCc1ccc(Cl)cc1)cn2C	none (no result: PKM2 act, GALK inh)
Cc1ccnc(NC(=O)c2ccc(OCC3CCCO3)cc2)c1 (stereo unspecified)	PI4K2A block -62.8 (no result: PKM2 act, GALK inh)
O=C(NCc1ccccc1)N1CCC(c2nc3ccc(Cl)cc3[nH]2)CC1	none (no result: PKM2 act, TrxR1 substrate, GALK inh, TrxR1 inh)
[O-][n+]1cccc2c(Br)cc(Br)c(O)c21	TrxR1 inh inconclusive
O=C(CCN1CCc2ccccc2C1)c1ccc2c(c1)OCCO2	TrxR1 inh 0.562µM
N#Cc1ccc(/C=C2\CC3(OC(=O)C4CCCCC4)CCCN2C3)cc1 (stereo unspecified)	none (no result: PKM2 act, TrxR1 substrate, GALK inh, TrxR1 inh)
C[n+]1cccc2c(Br)ccc([O-])c21	PI4K2A block -61, TrxR1 substrate inconclusive, GALK inh inconclusive
Cc1ccccc1CNC(=O)c1nn(-c2ccccc2F)nc1CO	none (no result: PKM2 act, GALK inh)
O=C1CC(Nc2ccccc2)C(=O)N1c1ccc(N2CCOCC2)cc1 (stereo unspecified)	none
O=C(N/N=C/c1ccc([N+](=O)[O-])o1)c1sc2ccccc2c1Cl	TrxR1 inh 79µM
COc1ccc(/C=C2/C=Cc3ccccc32)cc1	none (no result: PI4K2A block, PKM2 act, GALK inh)
O=C(NC(c1ccccc1)c1ccccc1)c1ccc(Br)o1	none
Cc1ccc(OCC(=O)N/N=C/c2ccc([N+](=O)[O-])o2)cc1	TrxR1 inh inconclusive
Cc1nnc(SCC2=C(C(=O)O)N3C(=O)C(NC(=O)COc4ccccc4)C3SC2)s1 (stereo unspecified)	TrxR1 inh 7.9µM (no result: PKM2 act, GALK inh)
O=C1CC(Nc2ccc(N3CCOCC3)cc2)C(=O)N1c1ccccc1F (stereo unspecified)	TrxR1 inh 79µM
Clc1ccc(Cl)c(-c2nn3c(COc4ccccc4)nnc3s2)c1	none
CNc1cccccc1=S	PI4K2A block inconclusive, TrxR1 inh 7.94µM
C[C@H](NC(N)=O)C(=O)N1CCN(S(=O)(=O)c2ccc3ccccc3c2)CC1	PKM2 act inconclusive
CCCCCC(=O)N(O)C1CC(=O)N(c2ccccc2)C1=O (stereo unspecified)	TrxR1 inh 3.5µM
O=C(/C=C/c1cccc([N+](=O)[O-])c1)Nc1cccc(NC(=O)c2ccco2)c1	none
COc1ccc(OC)c(/C=C2\C=Cc3ccccc32)c1	TrxR1 inh 5.62µM (no result: PI4K2A block, PKM2 act, GALK inh)
COc1cccc2cc(-c3nnc(Nc4c(F)cccc4F)s3)c(=O)oc12	none (no result: PKM2 act, GALK inh)
CN1C(=O)CC(Nc2cccc3cccc(N)c23)C1=O (stereo unspecified)	PI4K2A block inconclusive, TrxR1 inh 45µM
NC(=O)c1ccsc1NC(=O)CCS(=O)(=O)c1ccc(Cl)cc1	TrxR1 inh 18µM (no result: PKM2 act, GALK inh)
CCCCn1c(SCN2C(=O)c3ccccc3C2=O)nc2cc(S(N)(=O)=O)ccc21	PKM2 act 16µM
Cn1c2ccc(F)cc2c2nnc(SCC(=O)Nc3cccc(O)c3)nc21	PKM2 act 0.32µM
CCOC(=O)C1(C(=O)OCC)Cc2c([nH]c3ccccc23)[C@]2(N1)C(=O)N(C)c1ccc(Br)cc12	none (no result: PKM2 act, TrxR1 substrate, GALK inh, TrxR1 inh)
